Structures are written as SMILES. “And” between values parts separate entries of the source, which are not always exact repeats. Equal entries are not always repeated. Results filed as inconclusive are left out. The source made the active and inactive calls. How the source made its calls: active means hit-call score of the fitted dose curve at least 0.9, where 1 is the maximum; inconclusive means response in the unintended direction; inactive means score below 0.9.

The target of test [1] is human AKT serine/threonine Kinase 1 (AKT1), AKT1 (gene 207) (UniProt P31749). The test can be described thus: NVS_ENZ_hAKT1: NovaScreen (NVS) Enzymatic Assay for human AKT serine/threonine Kinase 1 (AKT1) (AID 2283138). The gist of the method:
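Recombinant human AKT1 with a specific substrate, product separated by electrophoretic mobility shift, read after 1 h. Compounds at 25 uM in duplicate, then concentration-response up to 50 uM for hits; inhibition relative to DMSO.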

Another test deals with Caspase-3 (Homo sapiens) (UniProt P42574). Briefly: NVS_ENZ_hCASP3: NovaScreen (NVS) Enzymatic Assay for human Caspase 3 (CASP3) (AID 2283139). Here is the method:
(§1) NVS_ENZ_hCASP3 is a biochemical, single-readout assay that uses extracted gene-proteins from E. coli in a cell-free assay. Measurements were taken 1 hour after chemical dosing in a 96-well plate.NVS_ENZ_hCASP3 is one of one assay component(s) measured or calculated from the NVS_ENZ_hCASP3 assay. It is designed to make measurements of enzyme activity, a form of enzyme reporter, as detected with fluorescence intensity signals by Fluorescence technology.Data from the assay component NVS_ENZ_hCASP3 was analyzed into 1 assay endpoint. This assay endpoint, NVS_ENZ_hCASP3, was analyzed in the positive analysis fitting direction relative to DMSO as the negative control and baseline of activity. Using a type of enzyme reporter, loss-of-signal activity can be used to understand changes in the enzymatic activity as they relate to the gene CASP3. Furthermore, this assay endpoint can be referred to as a primary readout, because this assay has produced multiple assay endpoints where this one serves a enzymatic activity function. To generalize the intended target to other relatable targets, this assay endpoint is annotated to the protease intended target family, where the subfamily is cysteine protease.
(§2) Binding assays used specific radioligands (tritiated, iodinated) with non-radioactive competitive displacement ligands in agonist or antagonist protocols (as indicated) and various reference compounds and inhibitors to titrate specific binding to receptors and transporters. Most enzyme assays (CYPs, kinases, phosphatases, proteases, HDACs) used recombinant protein and specific substrates (fluorescence mostly, some colorimetric and radioactive) and inhibitors, followed by a biochemical separation of substrate and product. All assays for the biochemical HTS were initially run in duplicate at a single concentration (10 uM for CYP450 assays and 25 uM for all others). […]

In test [2] the target is human Caspase 10 (CASP10), CASP10 (gene 843) (UniProt Q92851). The test can be described thus: NVS_ENZ_hCASP10: NovaScreen (NVS) Enzymatic Assay for human Caspase 10 (CASP10) (AID 2283133). The gist of the method:
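Recombinant human caspase-10 from E. coli, cell-free fluorogenic substrate assay read 1 h after dosing. Primary duplicate screen at 25 uM; hits (e.g. ≥30% inhibition) run singly in concentration-response up to 50 uM, normalised to DMSO.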

Test [3] deals with human AKT serine/threonine Kinase 2 (AKT2), AKT2 (gene 208) (UniProt P31751). The test can be described thus: NVS_ENZ_hAKT2: NovaScreen (NVS) Enzymatic Assay for human AKT serine/threonine Kinase 2 (AKT2) (AID 2283141). The gist of the method:
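Cell-free fluorescence/electrophoretic mobility shift readout of recombinant human AKT2 activity, 1 h after chemical dosing. Duplicate primary screen at 25 uM, then singleton concentration-response up to 50 uM; loss of signal versus DMSO baseline.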

Test [4] deals with human AMP-activated Protein Kinase, alpha 1 (AMPKa1), PRKAA1 (gene 5562) (UniProt Q13131). Briefly: NVS_ENZ_hAMPKa1: NovaScreen (NVS) Enzymatic Assay for human AMP-activated Protein Kinase, alpha 1 (AMPKa1) (AID 2283130). The gist of the method:
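Recombinant human AMPKα1 activity was measured cell-free by fluorescent substrate conversion with electrophoretic mobility-shift separation, 1 h after dosing. Duplicate single-point screening was at 25 uM; actives (≥30% inhibition) were retested in concentration-response up to 50 uM.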

Test [5] concerns the target human Acid Phosphatase 1 (ACP1), ACP1 (gene 52) (UniProt P24666). Briefly: NVS_ENZ_hACP1: NovaScreen (NVS) Enzymatic Assay for human Acid Phosphatase 1 (ACP1) (AID 2283136). The gist of the method:
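Recombinant enzyme expressed in Sf9 cells, tested cell-free; activity read by fluorescence with electrophoretic mobility shift separation of substrate and product, 1.5 h after dosing. Primary screen in duplicate at 25 uM, actives then run in concentration series; loss of signal versus DMSO.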

The target in test [6] is human Caspase 5 (CASP5), CASP5 (gene 838) (UniProt P51878). Briefly: NVS_ENZ_hCASP5: NovaScreen (NVS) Enzymatic Assay for human Caspase 5 (CASP5) (AID 2283137). Here is the method: as §1, with “NVS_ENZ_hCASP5” for “NVS_ENZ_hCASP3”, “2 hours” for “1 hour”, “plate.NVS_ENZ_hCASP5” for “plate.NVS_ENZ_hCASP3”, “NVS_ENZ_hCASP5,” for “NVS_ENZ_hCASP3,”, “CASP5.” for “CASP3.”
Chain of human Caspase 5 (CASP5), CASP5 (gene 838) (P51878 whole entry, looked up): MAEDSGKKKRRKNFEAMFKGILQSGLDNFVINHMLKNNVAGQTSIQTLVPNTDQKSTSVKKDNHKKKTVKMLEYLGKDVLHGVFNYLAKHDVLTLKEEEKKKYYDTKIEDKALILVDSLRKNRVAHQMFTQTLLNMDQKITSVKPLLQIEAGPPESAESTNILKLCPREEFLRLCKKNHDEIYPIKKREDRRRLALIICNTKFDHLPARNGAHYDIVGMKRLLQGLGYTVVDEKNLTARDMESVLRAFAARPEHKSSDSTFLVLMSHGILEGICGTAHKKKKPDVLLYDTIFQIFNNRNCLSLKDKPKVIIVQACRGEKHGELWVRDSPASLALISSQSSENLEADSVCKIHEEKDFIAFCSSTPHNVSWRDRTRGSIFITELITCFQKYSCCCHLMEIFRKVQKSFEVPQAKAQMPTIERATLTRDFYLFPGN
as §2

Test [7] has as its target human Beta-secretase (BACE), BACE1 (gene 23621) (UniProt P56817). Briefly: NVS_ENZ_hBACE: NovaScreen (NVS) Enzymatic Assay for human Beta-secretase (BACE) (AID 2283140).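 Further: hits are inhibitors that reduce fluorescent substrate signal versus DMSO.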 The method, boiled down:
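Cell-free assay of recombinant Sf9-expressed human BACE with fluorescent substrate, read by fluorescence intensity after 1 h. Primary screen in duplicate at 25 uM; actives then run in concentration series; loss of signal relative to DMSO.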

For another test, the target named is Caspase-1 (Homo sapiens) (UniProt P29466). Briefly: NVS_ENZ_hCASP1: NovaScreen (NVS) Enzymatic Assay for human Caspase 1 (CASP1) (AID 2283132). Here is the method:
as §1, with “NVS_ENZ_hCASP1” for “NVS_ENZ_hCASP3”, “plate.NVS_ENZ_hCASP1” for “plate.NVS_ENZ_hCASP3”, “NVS_ENZ_hCASP1,” for “NVS_ENZ_hCASP3,”, “CASP1.” for “CASP3.”
Binding assays used specific radioligands (tritiated, iodinated) with non-radioactive competitive displacement ligands in agonist or antagonist protocols (as indicated) and various reference compounds and inhibitors to titrate specific binding to receptors and transporters. Most enzyme assays (CYPs, kinases, phosphatases, proteases, HDACs) used recombinant protein and specific substrates (fluorescence mostly, some colorimetric and radioactive) and inhibitors, followed by a biochemical separation of substrate and product. All assays for the biochemical HTS were initially run in duplicate at a single concentration (10 uM for CYP450 assays and 25 uM for all others). Assay-chemical combinations meeting a pre-defined threshold (e.g., 30% inhibition and other criteria defined below) were then run in singleton concentration-response format with maximum concentration of 20 uM for CYPs and 50 uM for all others. Each assay was run with positive and negative controls, and concurrent controls on every plate. The follow-up (secondary) screen tested active chemical-pairs in concentration series, as well as a few additional assays not tested in the primary screen, some selected negative inactives, and several cases re-run in the concentration series for confirmatory purposes.

Chain of human Beta-secretase (BACE), BACE1 (gene 23621) (P56817 whole entry, looked up): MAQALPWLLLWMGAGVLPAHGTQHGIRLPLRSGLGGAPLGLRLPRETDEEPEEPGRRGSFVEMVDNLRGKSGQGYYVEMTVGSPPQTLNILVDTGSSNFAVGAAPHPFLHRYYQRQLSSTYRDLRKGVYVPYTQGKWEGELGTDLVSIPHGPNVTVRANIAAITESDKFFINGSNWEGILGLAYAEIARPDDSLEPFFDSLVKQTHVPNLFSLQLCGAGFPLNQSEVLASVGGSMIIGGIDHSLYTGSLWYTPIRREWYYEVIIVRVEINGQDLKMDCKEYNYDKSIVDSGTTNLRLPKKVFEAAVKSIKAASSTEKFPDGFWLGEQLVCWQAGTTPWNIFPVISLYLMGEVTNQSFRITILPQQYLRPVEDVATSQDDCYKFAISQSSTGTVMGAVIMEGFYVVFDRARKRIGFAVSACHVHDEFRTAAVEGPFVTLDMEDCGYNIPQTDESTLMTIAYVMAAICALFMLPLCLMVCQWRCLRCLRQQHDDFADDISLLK
Chain of human AMP-activated Protein Kinase, alpha 1 (AMPKa1), PRKAA1 (gene 5562) (Q13131 whole entry, looked up): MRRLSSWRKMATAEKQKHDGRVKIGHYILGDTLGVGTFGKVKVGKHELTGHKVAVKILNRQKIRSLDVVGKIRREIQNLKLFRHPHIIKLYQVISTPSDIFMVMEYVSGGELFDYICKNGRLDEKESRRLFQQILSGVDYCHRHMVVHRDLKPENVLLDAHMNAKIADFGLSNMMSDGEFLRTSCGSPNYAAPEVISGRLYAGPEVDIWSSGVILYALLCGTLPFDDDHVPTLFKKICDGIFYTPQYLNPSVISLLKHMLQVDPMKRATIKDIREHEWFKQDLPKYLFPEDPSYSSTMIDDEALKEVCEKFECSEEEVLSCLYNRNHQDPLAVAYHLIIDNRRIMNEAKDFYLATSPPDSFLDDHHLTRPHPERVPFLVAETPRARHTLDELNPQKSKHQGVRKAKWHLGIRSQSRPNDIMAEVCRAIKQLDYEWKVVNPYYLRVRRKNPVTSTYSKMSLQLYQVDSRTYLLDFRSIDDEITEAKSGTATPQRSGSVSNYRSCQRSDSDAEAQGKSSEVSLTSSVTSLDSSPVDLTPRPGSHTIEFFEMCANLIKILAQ
Chain of human AKT serine/threonine Kinase 2 (AKT2), AKT2 (gene 208) (P31751 whole entry, looked up): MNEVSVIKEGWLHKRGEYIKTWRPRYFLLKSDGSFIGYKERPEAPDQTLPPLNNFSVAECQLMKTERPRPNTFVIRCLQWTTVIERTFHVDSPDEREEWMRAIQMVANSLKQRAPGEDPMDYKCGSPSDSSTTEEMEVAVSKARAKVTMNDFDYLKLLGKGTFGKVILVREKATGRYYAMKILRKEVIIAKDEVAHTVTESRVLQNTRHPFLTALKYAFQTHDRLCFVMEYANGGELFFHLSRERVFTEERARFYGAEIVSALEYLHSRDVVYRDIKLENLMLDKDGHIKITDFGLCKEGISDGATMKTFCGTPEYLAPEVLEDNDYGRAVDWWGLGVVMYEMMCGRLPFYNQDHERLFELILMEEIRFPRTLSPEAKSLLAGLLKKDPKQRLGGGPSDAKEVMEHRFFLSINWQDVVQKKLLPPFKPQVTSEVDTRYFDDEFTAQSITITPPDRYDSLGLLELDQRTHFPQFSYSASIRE
Chain of human AKT serine/threonine Kinase 1 (AKT1), AKT1 (gene 207) (P31749 whole entry, looked up): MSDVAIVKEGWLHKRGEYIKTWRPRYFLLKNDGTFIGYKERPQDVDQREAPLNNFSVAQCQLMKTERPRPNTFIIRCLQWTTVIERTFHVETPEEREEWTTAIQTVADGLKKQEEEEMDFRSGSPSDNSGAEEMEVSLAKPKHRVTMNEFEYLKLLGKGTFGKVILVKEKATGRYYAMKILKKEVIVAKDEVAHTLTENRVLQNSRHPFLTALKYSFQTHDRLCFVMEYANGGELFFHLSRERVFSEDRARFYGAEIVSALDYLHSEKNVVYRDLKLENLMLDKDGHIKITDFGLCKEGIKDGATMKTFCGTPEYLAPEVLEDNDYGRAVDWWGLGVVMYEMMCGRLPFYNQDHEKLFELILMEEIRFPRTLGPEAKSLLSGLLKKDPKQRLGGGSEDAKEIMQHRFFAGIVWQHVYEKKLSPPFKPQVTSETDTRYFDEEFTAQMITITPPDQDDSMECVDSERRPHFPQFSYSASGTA
Chain of human Caspase 10 (CASP10), CASP10 (gene 843) (Q92851 whole entry, looked up): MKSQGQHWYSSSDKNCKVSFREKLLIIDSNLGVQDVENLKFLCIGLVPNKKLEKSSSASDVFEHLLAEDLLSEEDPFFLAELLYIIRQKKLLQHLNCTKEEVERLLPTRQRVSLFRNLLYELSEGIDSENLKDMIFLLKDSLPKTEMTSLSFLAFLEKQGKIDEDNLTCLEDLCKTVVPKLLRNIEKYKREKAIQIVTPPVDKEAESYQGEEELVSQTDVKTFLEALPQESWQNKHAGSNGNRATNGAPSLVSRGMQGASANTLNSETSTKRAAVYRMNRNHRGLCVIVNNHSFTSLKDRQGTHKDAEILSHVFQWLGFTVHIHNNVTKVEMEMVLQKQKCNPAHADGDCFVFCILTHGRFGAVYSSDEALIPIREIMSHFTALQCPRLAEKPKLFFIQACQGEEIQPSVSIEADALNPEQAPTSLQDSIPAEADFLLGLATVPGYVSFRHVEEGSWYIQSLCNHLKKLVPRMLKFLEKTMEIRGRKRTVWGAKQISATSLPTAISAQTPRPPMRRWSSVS
Chain of Caspase-1 (Homo sapiens) (P29466 whole entry, looked up): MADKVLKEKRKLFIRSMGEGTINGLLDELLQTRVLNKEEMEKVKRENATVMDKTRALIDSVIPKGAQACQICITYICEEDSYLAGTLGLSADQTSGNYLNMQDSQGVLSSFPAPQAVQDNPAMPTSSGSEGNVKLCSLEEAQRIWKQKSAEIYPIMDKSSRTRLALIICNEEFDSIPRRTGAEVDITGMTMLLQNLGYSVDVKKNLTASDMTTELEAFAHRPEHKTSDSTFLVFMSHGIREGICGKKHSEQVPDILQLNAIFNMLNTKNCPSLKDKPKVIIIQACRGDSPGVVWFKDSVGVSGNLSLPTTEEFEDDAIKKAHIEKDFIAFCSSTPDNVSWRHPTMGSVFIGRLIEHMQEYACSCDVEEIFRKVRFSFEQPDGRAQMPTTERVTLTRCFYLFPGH
Chain of Caspase-3 (Homo sapiens) (P42574 whole entry, looked up): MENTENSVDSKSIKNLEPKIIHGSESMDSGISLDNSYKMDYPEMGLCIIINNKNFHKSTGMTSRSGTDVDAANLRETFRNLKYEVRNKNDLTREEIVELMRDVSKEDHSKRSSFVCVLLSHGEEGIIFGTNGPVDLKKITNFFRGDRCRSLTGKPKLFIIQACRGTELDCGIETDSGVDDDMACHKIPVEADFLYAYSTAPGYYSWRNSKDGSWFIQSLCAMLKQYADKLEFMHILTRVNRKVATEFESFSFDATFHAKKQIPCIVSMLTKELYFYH
Chain of human Acid Phosphatase 1 (ACP1), ACP1 (gene 52) (P24666 whole entry, looked up): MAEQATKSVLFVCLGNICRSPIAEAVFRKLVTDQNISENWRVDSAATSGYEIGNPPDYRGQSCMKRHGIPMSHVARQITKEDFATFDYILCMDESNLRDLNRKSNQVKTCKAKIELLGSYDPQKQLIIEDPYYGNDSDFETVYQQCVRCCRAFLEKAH

For `CNC(=O)CSP(=S)(OC)OC`, in test [1], the result was inactive.
Turning to `CCOC1Oc2ccc(OS(C)(=O)=O)cc2C1(C)C` (stereo not drawn), the outcome with Caspase-3 (Homo sapiens) was inactive.
Turning to `COC(=O)c1ccccc1S(=O)(=O)NC(=O)N(C)c1nc(C)nc(OC)n1`, the AC50 in test [2] is 6.07 µM (active). Moreover, the outcome in test [1] and in test [3] was inactive.
Take `CC(C)(C)C(O)C(Oc1ccc(Cl)cc1)n1cncn1` (stereo not drawn): the compound was classed as inactive in test [4] and in test [5].
As for `N#Cc1c(Cl)c(Cl)c(Cl)c(C#N)c1Cl`, the half-maximal activity concentration (AC50) in test [4] is 4.96 µM (active). Also, the result in [1] and in test [3] was inactive.
`Clc1ccccc1-c1nnc(-c2ccccc2Cl)nn1`: the result in [3] was inactive.
Take `Oc1ccc(Cl)cc1Cc1ccccc1`: the result in test [4], in [6] and in test [1] was inactive. Besides, the half-maximal activity concentration (AC50) in test [7] is 18.9 µM (active) [middle of 6 runs].
On to `COC(=O)c1ccccc1CS(=O)(=O)NC(=O)Nc1nc(OC)cc(OC)n1`, for which the compound was classed as inactive in [1].
Regarding `C[C@H]1[C@H](c2ccc(Cl)cc2)SC(=O)N1C(=O)NC1CCCCC1`, the call with Caspase-3 (Homo sapiens) was inactive.
Take `CCC(C)(C)C(=O)OC1=C(c2ccc(Cl)cc2Cl)C(=O)OC12CCCCC2`: the AC50 in test [7] is 17.6 µM (active).
Consider `O=S(=O)(O)C(F)(F)C(F)(F)C(F)(F)C(F)(F)C(F)(F)C(F)(F)C(F)(F)C(F)(F)F`, for which the AC50 in test [4] is 15.7 µM (active) and 5.63 µM (active); in [5] it was 24.7 µM (active); in test [6], 26.7 µM (active) [middle of 4 runs]; in test [1], 46.7 µM (active); in test [7], 2.29 µM (active) and 2.36 µM (active) and 8.91 µM (active). The result (in the test with Caspase-1 (Homo sapiens); in [2]) was inactive.
As for `CC1(C)C(C=C(Cl)Cl)C1C(=O)OC(C#N)c1ccc(F)c(Oc2ccccc2)c1` (stereo not drawn), in the test with Caspase-1 (Homo sapiens), the compound was classed as inactive. Moreover, in test [7], the half-maximal activity concentration (AC50) was 3.31 µM (active).
For `CC[C@H](C)[C@H]1O[C@]2(C=C[C@@H]1C)C[C@@H]1C[C@@H](C/C=C(\C)[C@@H](O[C@H]3C[C@H](OC)[C@@H](O[C@H]4C[C@H](OC)[C@@H](O)[C@H](C)O4)[C@H](C)O3)[C@@H](C)/C=C/C=C3\CO[C@@H]4[C@H](O)C(C)=C[C@@H](C(=O)O1)[C@]34O)O2` (tested in a mixture with another compound), in test [4], the AC50 was 31.2 µM (active).
